Data on ten molecules can be found in ChEMBL document CHEMBL2218924, “A broad activity screen in support of a chemogenomic map for kinase signalling research and drug discovery” (Biochem J, 2013).

For assay [1], the target named is Calcium/calmodulin-dependent protein kinase type 1 (Homo sapiens) (UniProt Q14012). Conditions: at 10 µM.
Assay [2] has as its target Calcium/calmodulin-dependent protein kinase type II subunit beta (Homo sapiens) (UniProt Q13554). The conditions noted are these: at 1 µM.
For assay [3] the target is unchanged. The conditions noted are these: at 10 µM.
For assay [4], the target named is Calcium/calmodulin-dependent protein kinase type II subunit delta (Homo sapiens) (UniProt Q13557). The conditions noted are these: at 1 µM.
Assay [5] has the same target. The conditions noted are these: at 10 µM.
Assay [6] deals with T1, Calcium/calmodulin-dependent protein kinase type IV (Homo sapiens) (UniProt Q16566).
T1 sequence (whole entry): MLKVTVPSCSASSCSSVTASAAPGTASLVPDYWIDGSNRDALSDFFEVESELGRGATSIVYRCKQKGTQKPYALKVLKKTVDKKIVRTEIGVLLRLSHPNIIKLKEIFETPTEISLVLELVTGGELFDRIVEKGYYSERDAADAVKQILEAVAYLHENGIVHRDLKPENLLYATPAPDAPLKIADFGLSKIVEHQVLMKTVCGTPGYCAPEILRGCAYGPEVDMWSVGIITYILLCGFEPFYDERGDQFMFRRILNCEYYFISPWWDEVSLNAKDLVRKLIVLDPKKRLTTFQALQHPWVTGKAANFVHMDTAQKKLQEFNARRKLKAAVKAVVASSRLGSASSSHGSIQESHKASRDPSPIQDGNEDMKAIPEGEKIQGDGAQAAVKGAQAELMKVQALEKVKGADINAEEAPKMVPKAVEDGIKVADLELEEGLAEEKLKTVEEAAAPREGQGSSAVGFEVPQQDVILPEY
The conditions noted are these: at 10 µM.

The target of assay [7] is Death-associated protein kinase 1 (Homo sapiens) (UniProt P53355). Conditions: at 10 µM.
The target in assay [8] is T2, Discoidin domain-containing receptor 2 (Homo sapiens) (UniProt Q16832).
T2 sequence (whole entry): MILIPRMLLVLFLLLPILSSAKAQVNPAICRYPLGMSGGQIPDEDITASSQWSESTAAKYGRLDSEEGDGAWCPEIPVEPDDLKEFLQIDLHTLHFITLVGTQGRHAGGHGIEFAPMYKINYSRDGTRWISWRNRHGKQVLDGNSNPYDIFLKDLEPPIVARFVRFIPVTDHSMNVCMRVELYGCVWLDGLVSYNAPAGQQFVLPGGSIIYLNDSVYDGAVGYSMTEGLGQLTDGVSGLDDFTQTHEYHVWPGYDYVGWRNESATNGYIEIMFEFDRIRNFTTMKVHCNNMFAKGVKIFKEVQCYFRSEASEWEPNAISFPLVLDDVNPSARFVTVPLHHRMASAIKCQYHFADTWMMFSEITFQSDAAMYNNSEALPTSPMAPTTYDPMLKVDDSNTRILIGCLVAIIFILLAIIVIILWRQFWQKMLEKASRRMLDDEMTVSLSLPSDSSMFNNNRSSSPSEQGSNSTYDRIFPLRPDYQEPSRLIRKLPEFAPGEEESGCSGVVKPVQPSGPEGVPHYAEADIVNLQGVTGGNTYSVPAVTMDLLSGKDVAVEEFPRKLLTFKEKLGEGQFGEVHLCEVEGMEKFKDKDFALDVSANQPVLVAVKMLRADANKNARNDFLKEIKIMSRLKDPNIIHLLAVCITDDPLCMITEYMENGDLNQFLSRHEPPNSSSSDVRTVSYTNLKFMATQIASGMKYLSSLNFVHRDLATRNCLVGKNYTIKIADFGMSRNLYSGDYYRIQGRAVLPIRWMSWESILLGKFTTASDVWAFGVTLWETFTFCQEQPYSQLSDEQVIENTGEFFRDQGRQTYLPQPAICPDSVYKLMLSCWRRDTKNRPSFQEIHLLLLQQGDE
The conditions noted are these: at 1 µM.

For assay [9], the target named is T3, Myotonin-protein kinase (Homo sapiens) (UniProt Q09013).
T3 sequence (whole entry): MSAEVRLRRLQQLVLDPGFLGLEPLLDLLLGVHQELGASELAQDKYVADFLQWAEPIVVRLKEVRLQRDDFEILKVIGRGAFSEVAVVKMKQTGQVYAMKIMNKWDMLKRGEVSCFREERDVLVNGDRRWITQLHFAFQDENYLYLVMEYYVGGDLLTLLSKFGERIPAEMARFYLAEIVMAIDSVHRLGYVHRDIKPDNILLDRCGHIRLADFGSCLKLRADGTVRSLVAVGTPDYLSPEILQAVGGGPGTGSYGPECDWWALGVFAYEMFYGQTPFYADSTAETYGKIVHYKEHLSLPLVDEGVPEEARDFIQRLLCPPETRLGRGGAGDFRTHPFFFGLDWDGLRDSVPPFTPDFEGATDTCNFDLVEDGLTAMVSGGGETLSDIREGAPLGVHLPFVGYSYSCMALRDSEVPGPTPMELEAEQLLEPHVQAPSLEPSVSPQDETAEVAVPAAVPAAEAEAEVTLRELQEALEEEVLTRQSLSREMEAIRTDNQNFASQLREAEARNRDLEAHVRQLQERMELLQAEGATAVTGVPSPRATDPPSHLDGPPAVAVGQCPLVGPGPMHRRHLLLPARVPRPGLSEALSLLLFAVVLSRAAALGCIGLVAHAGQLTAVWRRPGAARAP
Conditions: at 10 µM.

Assay [10] addresses Calcium/calmodulin-dependent protein kinase type II subunit gamma (Homo sapiens) (UniProt Q13555). The conditions noted are these: at 1 µM.
Assay [11] has the same target. Conditions: at 10 µM.
In assay [12] the target is Death-associated protein kinase 2 (Homo sapiens) (UniProt Q9UIK4). The conditions noted are these: at 1 µM.
Assay [13] concerns the target T4, Serine/threonine-protein kinase DCLK2 (Homo sapiens) (UniProt Q8N568).
T4 sequence (whole entry): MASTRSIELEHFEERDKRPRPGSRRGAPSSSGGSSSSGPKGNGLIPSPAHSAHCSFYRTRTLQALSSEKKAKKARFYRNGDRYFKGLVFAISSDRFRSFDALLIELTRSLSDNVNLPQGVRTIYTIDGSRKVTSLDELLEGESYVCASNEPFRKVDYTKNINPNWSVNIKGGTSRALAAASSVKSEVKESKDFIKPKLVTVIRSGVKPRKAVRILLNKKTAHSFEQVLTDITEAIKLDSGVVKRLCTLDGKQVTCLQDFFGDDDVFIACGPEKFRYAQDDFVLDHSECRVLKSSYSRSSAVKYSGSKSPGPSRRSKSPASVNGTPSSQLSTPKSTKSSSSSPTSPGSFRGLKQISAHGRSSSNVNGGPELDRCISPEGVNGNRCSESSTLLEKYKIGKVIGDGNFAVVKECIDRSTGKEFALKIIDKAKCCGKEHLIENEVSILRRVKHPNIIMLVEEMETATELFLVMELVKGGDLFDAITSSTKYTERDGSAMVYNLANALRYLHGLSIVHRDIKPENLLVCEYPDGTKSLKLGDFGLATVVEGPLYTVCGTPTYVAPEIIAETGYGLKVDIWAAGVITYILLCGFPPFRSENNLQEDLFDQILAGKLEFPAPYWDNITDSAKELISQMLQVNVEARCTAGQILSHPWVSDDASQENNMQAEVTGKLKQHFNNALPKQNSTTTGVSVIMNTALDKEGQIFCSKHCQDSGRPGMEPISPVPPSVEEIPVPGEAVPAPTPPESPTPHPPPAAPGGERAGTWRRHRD
Conditions: at 1 µM.

Assay [14] concerns the target T4, Serine/threonine-protein kinase DCLK2 (Homo sapiens). The conditions noted are these: at 10 µM.
In assay [15] the target is T5, Serine/threonine-protein kinase 17A (Homo sapiens) (UniProt Q9UEE5).
T5 sequence (whole entry): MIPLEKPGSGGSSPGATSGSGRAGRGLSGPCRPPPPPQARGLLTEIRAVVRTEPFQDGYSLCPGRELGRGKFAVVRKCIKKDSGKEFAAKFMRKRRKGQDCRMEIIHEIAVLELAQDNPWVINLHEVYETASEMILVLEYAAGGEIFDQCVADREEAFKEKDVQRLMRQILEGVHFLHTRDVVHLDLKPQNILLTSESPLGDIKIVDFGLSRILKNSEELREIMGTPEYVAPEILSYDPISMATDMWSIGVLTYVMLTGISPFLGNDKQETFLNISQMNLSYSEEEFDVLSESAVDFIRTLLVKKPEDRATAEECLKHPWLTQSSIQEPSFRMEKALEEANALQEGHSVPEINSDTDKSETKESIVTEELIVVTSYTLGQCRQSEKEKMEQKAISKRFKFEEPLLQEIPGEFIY
Conditions: at 1 µM.

The target in assay [16] is T1, Calcium/calmodulin-dependent protein kinase type IV (Homo sapiens). Conditions: at 1 µM.
The target in assay [17] is T3, Myotonin-protein kinase (Homo sapiens). The conditions noted are these: at 1 µM.
The target of assay [18] is Death-associated protein kinase 2 (Homo sapiens) (UniProt Q9UIK4). Conditions: at 10 µM.
Assay [19] concerns the target T2, Discoidin domain-containing receptor 2 (Homo sapiens). The conditions noted are these: at 10 µM.

Calcium/calmodulin-dependent protein kinase type II subunit delta (Homo sapiens), sequence (Q13557 whole entry): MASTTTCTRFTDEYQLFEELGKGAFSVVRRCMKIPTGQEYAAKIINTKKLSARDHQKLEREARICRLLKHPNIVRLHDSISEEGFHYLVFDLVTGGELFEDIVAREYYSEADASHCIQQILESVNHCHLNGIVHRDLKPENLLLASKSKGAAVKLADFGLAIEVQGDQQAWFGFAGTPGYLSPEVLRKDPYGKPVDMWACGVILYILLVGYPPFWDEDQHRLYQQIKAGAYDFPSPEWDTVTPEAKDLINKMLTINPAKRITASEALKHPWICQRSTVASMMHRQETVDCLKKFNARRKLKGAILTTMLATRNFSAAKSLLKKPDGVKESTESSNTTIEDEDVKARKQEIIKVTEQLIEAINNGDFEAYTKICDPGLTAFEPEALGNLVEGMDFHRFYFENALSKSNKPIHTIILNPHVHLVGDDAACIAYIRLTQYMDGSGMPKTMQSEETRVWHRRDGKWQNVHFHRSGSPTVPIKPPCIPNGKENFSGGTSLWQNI
Calcium/calmodulin-dependent protein kinase type II subunit gamma (Homo sapiens), sequence (Q13555 whole entry): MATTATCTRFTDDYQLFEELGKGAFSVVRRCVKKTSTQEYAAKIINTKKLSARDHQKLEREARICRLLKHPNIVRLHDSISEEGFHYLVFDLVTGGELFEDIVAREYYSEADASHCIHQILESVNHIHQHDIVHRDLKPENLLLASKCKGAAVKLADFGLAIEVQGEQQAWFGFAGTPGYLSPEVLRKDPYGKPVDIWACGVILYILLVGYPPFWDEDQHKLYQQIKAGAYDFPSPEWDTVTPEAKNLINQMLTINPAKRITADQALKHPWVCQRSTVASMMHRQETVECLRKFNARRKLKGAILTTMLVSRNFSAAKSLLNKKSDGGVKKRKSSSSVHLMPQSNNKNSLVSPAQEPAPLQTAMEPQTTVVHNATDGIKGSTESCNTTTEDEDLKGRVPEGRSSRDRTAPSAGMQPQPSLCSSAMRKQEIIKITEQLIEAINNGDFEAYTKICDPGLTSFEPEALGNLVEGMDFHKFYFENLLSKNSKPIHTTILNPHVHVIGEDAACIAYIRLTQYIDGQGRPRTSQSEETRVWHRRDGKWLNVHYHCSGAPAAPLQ
Calcium/calmodulin-dependent protein kinase type II subunit beta (Homo sapiens), sequence (Q13554 whole entry): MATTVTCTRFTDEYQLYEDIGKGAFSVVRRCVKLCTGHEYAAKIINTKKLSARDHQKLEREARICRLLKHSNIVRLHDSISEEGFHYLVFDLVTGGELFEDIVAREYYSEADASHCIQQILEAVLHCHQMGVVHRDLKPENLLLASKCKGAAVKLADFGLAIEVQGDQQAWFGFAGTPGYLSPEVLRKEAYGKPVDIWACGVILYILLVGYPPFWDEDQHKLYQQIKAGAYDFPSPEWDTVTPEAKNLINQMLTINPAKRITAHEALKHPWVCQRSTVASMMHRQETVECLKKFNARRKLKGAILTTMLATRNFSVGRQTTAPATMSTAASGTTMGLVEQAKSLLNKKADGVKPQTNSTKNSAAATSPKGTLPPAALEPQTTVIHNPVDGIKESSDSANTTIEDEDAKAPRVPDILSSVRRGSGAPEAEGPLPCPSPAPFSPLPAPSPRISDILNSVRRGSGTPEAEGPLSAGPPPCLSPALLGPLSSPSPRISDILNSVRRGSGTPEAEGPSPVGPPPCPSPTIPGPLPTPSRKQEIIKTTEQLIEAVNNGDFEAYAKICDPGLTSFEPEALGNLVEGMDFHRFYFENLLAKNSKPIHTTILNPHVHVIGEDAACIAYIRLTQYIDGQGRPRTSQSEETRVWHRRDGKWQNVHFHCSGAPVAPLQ
Death-associated protein kinase 2 (Homo sapiens), sequence (Q9UIK4 whole entry, looked up, the tested form may be a part): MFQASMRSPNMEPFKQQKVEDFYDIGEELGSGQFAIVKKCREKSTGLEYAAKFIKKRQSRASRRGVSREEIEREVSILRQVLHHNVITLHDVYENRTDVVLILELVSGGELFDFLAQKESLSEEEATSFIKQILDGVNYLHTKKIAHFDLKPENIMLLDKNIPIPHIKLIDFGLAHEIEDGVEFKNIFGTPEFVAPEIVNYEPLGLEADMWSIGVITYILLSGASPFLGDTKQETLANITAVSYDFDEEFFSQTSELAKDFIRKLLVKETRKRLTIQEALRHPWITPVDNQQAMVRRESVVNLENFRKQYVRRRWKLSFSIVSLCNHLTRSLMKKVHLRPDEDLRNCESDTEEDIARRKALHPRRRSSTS
Calcium/calmodulin-dependent protein kinase type 1 (Homo sapiens), sequence (Q14012 whole entry, looked up): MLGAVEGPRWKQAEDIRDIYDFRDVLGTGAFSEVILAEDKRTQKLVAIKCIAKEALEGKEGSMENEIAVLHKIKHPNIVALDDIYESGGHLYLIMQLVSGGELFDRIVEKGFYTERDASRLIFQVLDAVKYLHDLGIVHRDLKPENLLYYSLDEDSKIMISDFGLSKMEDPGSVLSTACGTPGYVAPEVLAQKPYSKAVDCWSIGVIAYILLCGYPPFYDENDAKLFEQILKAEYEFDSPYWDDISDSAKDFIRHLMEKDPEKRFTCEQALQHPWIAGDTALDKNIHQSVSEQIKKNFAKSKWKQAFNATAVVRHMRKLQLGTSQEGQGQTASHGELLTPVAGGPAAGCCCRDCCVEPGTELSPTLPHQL
Death-associated protein kinase 1 (Homo sapiens), sequence (P53355 whole entry, looked up, the tested form may be a part): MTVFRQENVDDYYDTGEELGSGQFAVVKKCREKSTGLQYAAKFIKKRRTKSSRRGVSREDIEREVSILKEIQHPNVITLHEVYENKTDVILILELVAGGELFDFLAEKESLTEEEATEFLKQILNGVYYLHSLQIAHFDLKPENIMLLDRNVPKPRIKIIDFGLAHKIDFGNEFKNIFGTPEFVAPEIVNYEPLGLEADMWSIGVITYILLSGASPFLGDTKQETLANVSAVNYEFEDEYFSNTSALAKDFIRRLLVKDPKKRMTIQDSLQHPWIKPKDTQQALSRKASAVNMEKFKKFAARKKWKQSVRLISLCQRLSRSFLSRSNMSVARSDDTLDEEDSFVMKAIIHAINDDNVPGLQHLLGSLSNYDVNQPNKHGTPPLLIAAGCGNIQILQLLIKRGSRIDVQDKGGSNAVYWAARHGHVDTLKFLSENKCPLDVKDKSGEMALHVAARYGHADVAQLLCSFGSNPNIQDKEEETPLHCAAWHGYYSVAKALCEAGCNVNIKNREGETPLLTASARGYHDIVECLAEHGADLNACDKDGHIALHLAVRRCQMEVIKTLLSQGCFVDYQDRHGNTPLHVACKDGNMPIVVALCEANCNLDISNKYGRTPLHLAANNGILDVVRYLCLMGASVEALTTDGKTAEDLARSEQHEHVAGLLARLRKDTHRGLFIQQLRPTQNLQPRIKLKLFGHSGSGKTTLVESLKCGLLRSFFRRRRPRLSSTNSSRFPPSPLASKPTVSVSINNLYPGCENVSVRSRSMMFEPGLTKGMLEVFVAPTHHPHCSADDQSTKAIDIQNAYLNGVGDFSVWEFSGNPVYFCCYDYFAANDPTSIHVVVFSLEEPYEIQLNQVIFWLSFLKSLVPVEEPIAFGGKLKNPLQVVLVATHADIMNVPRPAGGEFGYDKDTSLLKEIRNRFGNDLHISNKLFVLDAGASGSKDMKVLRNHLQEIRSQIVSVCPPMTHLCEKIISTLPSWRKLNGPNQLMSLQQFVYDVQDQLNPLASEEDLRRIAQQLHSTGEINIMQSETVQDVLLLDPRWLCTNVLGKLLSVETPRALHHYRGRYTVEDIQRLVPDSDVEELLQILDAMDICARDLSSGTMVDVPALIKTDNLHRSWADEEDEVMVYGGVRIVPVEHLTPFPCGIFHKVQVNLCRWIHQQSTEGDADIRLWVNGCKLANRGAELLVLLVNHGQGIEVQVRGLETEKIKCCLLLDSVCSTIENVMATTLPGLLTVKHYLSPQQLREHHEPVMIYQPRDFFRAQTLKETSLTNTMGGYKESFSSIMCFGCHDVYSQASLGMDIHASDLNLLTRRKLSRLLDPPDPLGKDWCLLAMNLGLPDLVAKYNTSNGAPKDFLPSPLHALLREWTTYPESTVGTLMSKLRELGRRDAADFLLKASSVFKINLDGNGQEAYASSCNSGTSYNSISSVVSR

As for `O=C1C(Cl)=C(N2C(=O)CCC2=O)C(=O)c2ccccc21`, the residual activity in assay [1] was 78%; in assay [2], 90%; in assay [3], 86%; in assay [4] it was 97%; in [5] it was 99%; in assay [6], 10%. Moreover, the figures for the residual activity in [7], in [8] and in [9] were 90%, 89% and 85%, respectively.

On to `Oc1cccc(-c2nc(N3CCOCC3)c3oc4ncccc4c3n2)c1`, for which the residual activity in assay [3] was determined as 90%; in [10], 98%; in assay [11], 66%; in assay [6] it was 75%; in assay [7], 76%; in [12] it was 93%. Besides, the residual activity worked out at 94% in [13], 65% in assay [14] and 116% in [15].

Turning to `N#C/C(=C\c1ccc(O)c(O)c1)C(=O)NCc1ccccc1`, the residual activity came to 87% in assay [1]; 89% in assay [3]; 121% in [16]; 84% in assay [6]; 69% in assay [13]; 88% in assay [14]. The residual activity in assay [8] stood at 119%.

On to `COc1ccc(COc2ccc(Cc3cnc(N)nc3N)cc2OC)cc1`, for which the residual activity in assay [1] amounted to 76%; in assay [16], 130%; in assay [7] it was 82%; in assay [8] it was 112%; in assay [17] it was 115%; in assay [9] it was 139%. In addition, the residual activity in [15] was determined as 112%.

For the molecule `O=C1Cc2c([nH]c3ccc([N+](=O)[O-])cc23)-c2ccccc2N1`, the residual activity was determined as 61% in assay [2]; 76% in [3]; 24% in assay [10]; 32% in assay [4]; 20% in assay [5]; 10% in [15].

As to `CCCCc1c(-c2ccc(O)cc2)[nH]c2nccnc12`, the residual activity in [1] turned out to be 71%; in [2] it was 77%; in assay [3], 51%; in assay [4], 62%; in [5], 22%; in assay [12], 89%. The residual activity in [18] amounted to 96%; in assay [8], 71%; in assay [19], 36%; in assay [15], 77%.

For `COc1cc2nccc(Oc3ccc(NC(=S)NC(=O)c4ccccc4C)cc3)c2cc1OC`, the residual activity in assay [1] came out at 75%; in [2], 79%; in [3], 66%; in assay [5], 85%; in assay [16], 121%; in assay [6], 84%. Moreover, the residual activity in assay [7] came out at 76%; in [12], 99%; in assay [18], 99%; in assay [13], 82%; in assay [14] it was 94%; in [8], 26%. The residual activity in assay [19] turned out to be 11%; in [17], 138%; in assay [9] it was 141%; in [15], 129%.

For the molecule `CC(C)[C@H](CO)Nc1nc(Nc2cc(N)cc(Cl)c2)c2ncn(C(C)C)c2n1`, the residual activity in assay [2] was found to be 92%; in assay [3], 58%; in assay [10], 76%; in assay [11], 20%; in assay [4] it was 80%; in [5], 24%. In addition, the residual activity is 96% in [16]; 33% in [6]; 80% in assay [7]; 99% in [12]; 97% in assay [18]; 94% in [13]. Moreover, the residual activity in assay [14] was determined as 95%; in [8] it was 95%; in [19], 88%; in assay [17] it was 87%; in [9] it was 90%.

Turning to `Nc1nccc(-c2c(-c3ccc(F)cc3)ncn2C2CCNCC2)n1`, the residual activity in [3] came out at 55%; in [11], 62%; in [4], 100%; in assay [5] it was 56%; in assay [17], 129%; in [9], 83%.

Take `O=C(Nc1ccc(Cl)cc1)c1ccccc1NCc1ccncc1`: the residual activity in [18] came out at 119%; in assay [13], 74%; in [19] it was 36%; in assay [15], 99%.
